Screening results: PubChem, Paczesny and Yang Labs, IUPUI and University of Michigan
The sample as a whole holds a higher share of hits than the screen did.
ST2 IL33 inh = IL1RL1 inhibition; inhibition, % for hits at 17 µM; AlphaLISA ST2-Fc/biotin-IL-33 interaction, 1 h; Q01638; hit rate 2.3% among 78,000; in the data active = inhibition above about 30%
Target sequence (Q01638 whole entry, looked up): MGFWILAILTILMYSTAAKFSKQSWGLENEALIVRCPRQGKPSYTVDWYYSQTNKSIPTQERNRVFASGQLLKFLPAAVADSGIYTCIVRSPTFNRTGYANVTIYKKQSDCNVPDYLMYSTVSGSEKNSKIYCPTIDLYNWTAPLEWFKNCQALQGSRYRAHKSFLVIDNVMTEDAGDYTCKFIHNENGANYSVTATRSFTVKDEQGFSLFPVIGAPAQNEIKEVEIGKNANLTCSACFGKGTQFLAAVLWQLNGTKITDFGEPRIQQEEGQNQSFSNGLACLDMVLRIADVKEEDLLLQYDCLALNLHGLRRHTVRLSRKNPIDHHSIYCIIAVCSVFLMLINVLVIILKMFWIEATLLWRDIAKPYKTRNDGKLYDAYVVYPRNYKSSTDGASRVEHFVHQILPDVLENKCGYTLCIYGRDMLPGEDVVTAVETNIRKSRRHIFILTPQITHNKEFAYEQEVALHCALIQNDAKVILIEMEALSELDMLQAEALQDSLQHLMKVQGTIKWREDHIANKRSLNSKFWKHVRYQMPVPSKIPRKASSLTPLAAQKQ
Starred values were filed as active, the others as inactive; i = inactive.

SMILES | ST2 IL33 inh
O=C(CC1C=CS(=O)(=O)C1)N1C[C@@H]2C3CCC(CC3)[C@@H]2C1 (stereo partly specified) | i
O=C(Nc1nnc(-c2ccccc2Cl)o1)c1ccc(S(=O)(=O)N2CCCC2)cc1 | i
O=C1NC(=O)/C(=C/c2ccc(-c3cc([N+](=O)[O-])ccc3Cl)o2)S1 | i
O=C(CN1C(=O)c2ccccc2C1=O)Nc1nc(-c2ccncc2)cs1 | 36.0%*
Cn1c(NCc2cc(Br)ccc2O)nc2ccccc21 | i
CC1=C(C(=O)Nc2ccccn2)C(c2ccc(N(C)C)cc2)C2=C(CCCC2=O)N1 (stereo unspecified) | i
Cn1c(/C=C/c2ccc(Cl)cc2Cl)c([N+](=O)[O-])c(=O)n(C)c1=O | i
C=CCN(CC=C)C(=O)Nc1ccccc1 | i
O=C(CN1C(=O)/C(=C\c2cccc(Cl)c2)Sc2ccccc21)N1CCCCC1 | 33.0%*
CCOc1ccc(S(=O)(=O)Nc2ccc(I)cc2)cc1 | i
CCN(CC)CCNC(=O)C1(O)c2ccccc2NC(=O)N1c1ccc(Cl)cc1 (stereo unspecified) | i
CC1CCCN(CCCNS(=O)(=O)c2ccc3c(c2)CCN3C(=O)C2CC2)C1 (stereo unspecified) | i
N#Cc1nc(COc2ccc(Br)cc2)oc1N1CCCC1 | 72.0%*
N#Cc1c(N)n(-c2ccc(Br)cc2)c2nc3ccccc3nc12 | i
Cn1c(=O)cc(SCC(=O)Nc2ccc(F)cc2Cl)c2ccccc21 | i
COc1ccc(-n2c(C)c([N+](=O)[O-])c3ccc(O)cc32)cc1 | i
COc1cc(/C=C2/SC(=O)NC2=O)c([N+](=O)[O-])cc1OC | i
COc1ccc2nc(NC3=NC(c4ccccc4)CC(=O)N3)nc(C)c2c1 (stereo unspecified) | i
COc1cc(NC(=O)Cc2cn(C)c3ccccc23)cc(OC)c1OC | i
CSc1nnc2c(n1)OC(c1ccc3c(c1)OCO3)Nc1ccc(Br)cc1-2 (stereo unspecified) | i
CC(C)NC(=O)N1CCC[C@@H](O)[C@H](NC(=O)c2ccc(OCc3ccccc3)cc2)C1 | i
Cc1ccc(C)c(CNC(=O)C(C)(C)NC(=O)c2cccs2)c1 | i
O=C(c1ccco1)N1CCN(C(=O)C2c3ccccc3C(=O)N3CCc4ccccc4C23)CC1 (stereo unspecified) | i
CN(C)CCN(C)Cc1cccc(F)c1 | i
O=C1CN(C(=O)c2nn(Cc3ccccc3)c3c2CN(C(=O)CCc2cccs2)CC3)CCN1 | i
SMILES | ST2 IL33 inh
Cc1ccc(C(=O)Nc2ccccc2NC(=O)c2ccc(C)o2)o1 | i
COc1cccc(OC)c1C(=O)Nc1ccc([N+](=O)[O-])cc1 | i
COCCCC1CCCCN1C(=O)NCCc1ccccc1 (stereo unspecified) | i
CCc1nnc(NS(=O)(=O)c2ccc(NC(=O)c3ccc(Br)cc3)cc2)s1 | i
CCn1ncnc1-c1c(-c2ccccc2)ncn1CCc1nc(C(C)C)no1 | i
Oc1oc(-c2ccc(Br)cc2)nc1C=Nc1ccc(Cl)cn1 | 42.0%*
O=C(c1ccc([N+](=O)[O-])cc1)N(c1ccccn1)c1ccccn1 | i
COc1ccc(C2=NN(CN3C(=O)C(=O)c4ccccc43)C(c3ccc(OC)cc3)C2)cc1 (stereo unspecified) | 36.0%*
CC1=NC(Nc2nc(C)c3ccccc3n2)=NC(C)(C)C1 | 36.0%*
O=C1NN(c2ccc(Cl)c(Cl)c2)C(=O)/C1=C\c1ccc(-c2cccc(C(=O)O)c2)o1 | i
COc1ccc(CN2CC[C@H](c3nnc(-c4cncn4C)o3)C2)cc1 | i
Cc1cccc(C2=N/C(=C\c3ccccc3)C(=O)O2)c1 | 46.0%*
CC1=NN(c2ccccc2)C(=O)/C1=C\c1ccccc1OCc1ccccc1 | 40.0%*
COc1ccc(C(=O)NC(Nc2ccc([N+](=O)[O-])cc2)C(Cl)(Cl)Cl)cc1 (stereo unspecified) | i
C=CCOc1ccc(/C=C2/SC(=Nc3ccccc3)NC2=O)cc1OCC | 37.0%*
COc1ccc(-c2nc(N3CCC(C)CC3)[nH]c(=O)c2C#N)cc1 | i
COc1cccc(C2CC(c3cccs3)=NN2C(=O)CSC2CCCCC2)c1OC (stereo unspecified) | 44.0%*
COc1ccc(OCCOc2ccc(OC)cc2)cc1 | i
CCc1nc(NCCN(CC)CC)c(C#N)c2c1CCCC2 | i
COC(=O)c1cccc(NC(=S)N[C@H]2CO[C@H]3[C@@H]2OC[C@@H]3n2nnnc2Oc2cccc(N(C)C)c2)c1 | i
O=[N+]([O-])c1cccc(CN2CCCCCC2)c1 | i
Cc1ccc(N2C(=O)S/C(=C\c3ccc4c(c3)OCO4)C2=O)cc1 | i
Oc1oc(-c2ccccc2F)nc1C=Nc1cc(Cl)c(Cl)cc1Cl | i
NS(=O)(=O)c1ccc2c(c1)C(=O)c1cc(S(N)(=O)=O)ccc1-2 | i
COc1cc(/C=C2\C(=O)N(c3cccc(C(=O)O)c3)N=C2C)cc([N+](=O)[O-])c1O | i
